Assay results from the antibiotic and cytotoxicity screens of Wong et al. (2023).
The whole screen tested about 39,000 compounds, of which about 1,500 (3.8%) were called active. The full list was thinned out, with actives kept by preference.

The molecules below were run on HSkMC (human skeletal muscle cells) (assay: cytotoxicity call (relative viability < 0.9)). Details: 10 µM.
`C[C@H]1CN([C@@H](C)CO)S(=O)(=O)c2ccc(C#Cc3ccncc3)cc2O[C@H]1CN(C)C(=O)Nc1ccc2c(c1)OCO2` was tested, and the cytotoxicity call was “inactive”. For `C[C@H](CO)N1C[C@H](C)[C@H](CN(C)Cc2ccc(-c3ccccc3)cc2)Oc2ccc(NC(=O)Nc3ccc(C(F)(F)F)cc3)cc2C1=O`, the cytotoxicity call was “active”. With `C[C@H](CO)N1C[C@H](C)[C@@H](CN(C)S(=O)(=O)c2cn(C)cn2)Oc2c(NC(=O)C3CCOCC3)cccc2C1=O` the cytotoxicity call was “inactive”. In the case of `C[C@@H]1CN([C@@H](C)CO)C(=O)c2cccc(NC(=O)Nc3ccc4c(c3)OCO4)c2O[C@@H]1CN(C)Cc1ccc(-c2ccccc2)cc1`, the cytotoxicity call is reported as “active”. In the case of `C[C@@H]1CN([C@H](C)CO)C(=O)c2cc(NC(=O)Nc3ccc(C(F)(F)F)cc3)ccc2O[C@H]1CN(C)Cc1ccc(Oc2ccccc2)cc1`, the cytotoxicity call is reported as “inactive”. With `CO[C@H]1CN(C)C(=O)c2cc(NC(=O)NC(C)C)ccc2OC[C@H](C)N(Cc2ccc(-c3ccccn3)cc2)C[C@@H]1C` the cytotoxicity call was “inactive”. With `COc1ccc2c3c([nH]c2c1)[C@@H](CO)N(C[C@]13CCN(CC1)Cc1ccccc1F)S(=O)(=O)c1cn(cn1)C` the cytotoxicity call was “inactive”. With `C[C@@H]1CN([C@H](C)CO)C(=O)c2cc(NC(=O)Cc3cn(C)c4ccccc34)ccc2O[C@@H]1CN(C)Cc1ccc(Cl)c(Cl)c1` the cytotoxicity call was “active”. With `CC(C)CCCC(C)C1CCC2C3CC(=O)C4CC(O)CCC4(C)C3CCC12C` (stereo not drawn) [5alpha-CHOLESTAN-3beta-OL-6-ONE ] the cytotoxicity call was “inactive”. `C[C@@H]1CN([C@H](C)CO)C(=O)Cc2cc(NS(C)(=O)=O)ccc2O[C@H]1CN(C)Cc1ccc(C(F)(F)F)cc1` was tested, and the cytotoxicity call was “inactive”. With `COc1ccc(S(=O)(=O)N(C)C[C@H]2Oc3ccc(NC(=O)Nc4cccc5ccccc45)cc3C(=O)N([C@@H](C)CO)C[C@@H]2C)cc1` the cytotoxicity call was “inactive”. In the case of `COc1ccc(CN(C)C[C@H]2OCCCC[C@@H](C)Oc3ccc(NC(=O)Nc4cccc5ccccc45)cc3C(=O)N([C@@H](C)CO)C[C@@H]2C)cc1`, the cytotoxicity call is reported as “inactive”. For `COc1ccc(S(=O)(=O)Nc2ccc3c(c2)C(=O)N([C@@H](C)CO)C[C@@H](C)[C@@H](CN(C)CC2CCCCC2)OCCCC[C@H](C)O3)cc1`, the cytotoxicity call was “inactive”. In the case of `NCCNc1cccc2ccccc12`, the cytotoxicity call is reported as “inactive”. For `C[C@H](CO)N1C[C@H](C)[C@@H](CN(C)CC2CC2)OCCCC[C@H](C)Oc2ccc(NC(=O)Nc3ccc(C(F)(F)F)cc3)cc2C1=O`, the cytotoxicity call was “inactive”. In the case of `COc1ccc2c3c(n(c2c1)C)[C@H](CO)N(Cc1ccccc1F)C[C@]13CN(C1)C(=O)C1CCOCC1`, the cytotoxicity call is reported as “inactive”. With `Nc1ncnc2c1ncn2C1OC(CO)C(O)C1O` (stereo not drawn) the cytotoxicity call was “inactive”. `CNC(=O)c1ccccc1N` was tested, and the cytotoxicity call was “inactive”. With `O=C(CN1CCOCC1)NCC[C@@H]1CC[C@@H](NC(=O)c2ccccc2F)[C@@H](CO)O1` the cytotoxicity call was “active”. `CCN(CC)c1ccnc([C@H]2COCCN2)n1` was tested, and the cytotoxicity call was “inactive”. In the case of `COc1ccc(S(=O)(=O)Nc2ccc3c(c2)C(=O)N([C@H](C)CO)C[C@H](C)[C@H](CN(C)Cc2ccccc2)OCCCC[C@H](C)O3)cc1`, the cytotoxicity call is reported as “inactive”. With `C[C@@H]1CCCCO[C@@H](CN(C)CC2CC2)[C@H](C)CN([C@@H](C)CO)C(=O)c2cc(NC(=O)Nc3cccc4ccccc34)ccc2O1` the cytotoxicity call was “inactive”. For `C[C@@H]1CCCCO[C@@H](CN(C)C(=O)NC2CCCCC2)[C@H](C)CN([C@@H](C)CO)C(=O)c2cc(NC(=O)CCC(F)(F)F)ccc2O1`, the cytotoxicity call was “inactive”. For `C[C@@H]1CN([C@@H](C)CO)C(=O)c2cc(NC(=O)Nc3cccc4ccccc34)ccc2O[C@@H]1CN(C)S(=O)(=O)c1ccc(Cl)cc1`, the cytotoxicity call was “inactive”. With `C[C@@H]1CN([C@@H](C)CO)C(=O)c2cc(NC(=O)Nc3ccc(C(F)(F)F)cc3)ccc2O[C@H]1CN(C)Cc1ccc2c(c1)OCO2` the cytotoxicity call was “active”. In the case of `OCc1cn(-c2ccccc2)nn1`, the cytotoxicity call is reported as “inactive”. In the case of `COc1ccc(S(=O)(=O)N(C)C[C@@H]2Oc3c(NS(=O)(=O)c4ccc(C)cc4)cccc3C(=O)N([C@@H](C)CO)C[C@@H]2C)cc1`, the cytotoxicity call is reported as “inactive”. For `CC(C)c1onc(-c2c(Cl)cccc2Cl)c1COc1ccc(C=Cc2cccc(C(=O)O)c2)c(Cl)c1`, the cytotoxicity call was “inactive”. With `C[C@@H]1CN([C@H](C)CO)C(=O)c2cc(NS(=O)(=O)c3ccccc3)ccc2O[C@H]1CN(C)S(C)(=O)=O` the cytotoxicity call was “inactive”. In the case of `COc1ccc(CN(C)C[C@@H]2OCCCC[C@H](C)Oc3ccc(NC(=O)NC4CCCCC4)cc3C(=O)N([C@@H](C)CO)C[C@H]2C)cc1`, the cytotoxicity call is reported as “inactive”. `Cc1cc(O)n(C[C@H]2CCCO2)c(=O)c1C#N` was tested, and the cytotoxicity call was “inactive”. For `C[C@@H]1CN([C@@H](C)CO)S(=O)(=O)c2ccc(-c3ccc(F)cc3)cc2O[C@@H]1CN(C)S(C)(=O)=O`, the cytotoxicity call was “inactive”. With `COc1ccc(S(=O)(=O)Nc2ccc3c(c2)C(=O)N([C@H](C)CO)C[C@@H](C)[C@H](CN(C)Cc2ccc(Cl)c(Cl)c2)O3)cc1` the cytotoxicity call was “active”. With `C[C@@H]1CN([C@@H](C)CO)C(=O)c2cc(NC(=O)Nc3ccc(C(F)(F)F)cc3)ccc2O[C@H]1CN(C)CC1CCCCC1` the cytotoxicity call was “active”. For `C[C@H](CO)N1C[C@H](C)[C@H](CN(C)C(=O)Cc2cccnc2)Oc2ncc(C#Cc3ccccc3F)cc2C1=O`, the cytotoxicity call was “inactive”. In the case of `C[C@@H]1CN([C@@H](C)CO)C(=O)c2cccc(NC(=O)c3nc4ccccc4s3)c2O[C@H]1CN(C)S(=O)(=O)c1cn(C)cn1`, the cytotoxicity call is reported as “inactive”. For `C[C@H]1CN([C@@H](C)CO)C(=O)Cc2cc(NC(=O)Nc3cccc4ccccc34)ccc2O[C@@H]1CN(C)CC1CCCCC1`, the cytotoxicity call was “active”. In the case of `C[C@H](CO)N1C[C@H](C)[C@@H](CN(C)Cc2ccc(Oc3ccccc3)cc2)Oc2ccc(NC(=O)Nc3ccc(C(F)(F)F)cc3)cc2C1=O`, the cytotoxicity call is reported as “active”. For `CCc1ccc(NC(=O)C2CCN(S(=O)(=O)c3c(C)[nH]c(=O)[nH]c3=O)CC2)cc1`, the cytotoxicity call was “inactive”. For `C[C@@H]1CCCCO[C@@H](CN(C)CC2CCCCC2)[C@@H](C)CN([C@H](C)CO)C(=O)c2cc(NC(=O)Nc3cccc4ccccc34)ccc2O1`, the cytotoxicity call was “active”. With `C[C@H](CO)N1C[C@H](C)[C@H](CN(C)C(=O)NC2CCCCC2)Oc2ccc(NS(=O)(=O)c3cn(C)cn3)cc2C1=O` the cytotoxicity call was “inactive”. `O=C1OC2(c3ccc(O)cc3Oc3cc(O)ccc32)c2ccccc21` was tested, and the cytotoxicity call was “inactive”. With `Cc1ccc(C(=O)O)c(=O)[nH]1` the cytotoxicity call was “inactive”. In the case of `COc1ccc(NC(=O)Nc2ccc3c(c2)CC(=O)N([C@@H](C)CO)C[C@H](C)[C@@H](CN(C)Cc2ccc(C(F)(F)F)cc2)O3)cc1`, the cytotoxicity call is reported as “inactive”. `COc1ccc(NC(=O)Nc2cccc3c2O[C@H](CN(C)C(=O)Nc2cccc4ccccc24)[C@H](C)CN([C@H](C)CO)C3=O)cc1` was tested, and the cytotoxicity call was “inactive”. With `COc1ccc(NC(=O)N(C)C[C@H]2Oc3ccc(NC(=O)C4CC4)cc3C(=O)N([C@H](C)CO)C[C@H]2C)cc1` the cytotoxicity call was “inactive”. `C[C@H]1CN([C@@H](C)CO)C(=O)c2cccc(NC(=O)Nc3cccc4ccccc34)c2O[C@H]1CN(C)C(=O)NC1CCCCC1` was tested, and the cytotoxicity call was “inactive”. `C[C@H](CO)N1C[C@H](C)[C@@H](CN(C)C(=O)Nc2ccc3c(c2)OCO3)Oc2c(NC(=O)Nc3ccc(C(F)(F)F)cc3)cccc2C1=O` was tested, and the cytotoxicity call was “active”. With `C[C@@H]1CCCCO[C@H](CN(C)C(=O)Nc2ccc(F)cc2)[C@@H](C)CN([C@@H](C)CO)C(=O)c2cc(NC(=O)Nc3ccccc3)ccc2O1` the cytotoxicity call was “inactive”. In the case of `C[C@@H]1CCCCO[C@@H](CN(C)C(=O)Nc2cccc3ccccc23)[C@@H](C)CN([C@H](C)CO)C(=O)c2cc(NS(=O)(=O)c3cn(C)cn3)ccc2O1`, the cytotoxicity call is reported as “inactive”. `COc1cccc(NC(=O)N(C)C[C@H]2OCc3ccccc3-c3c(n(C)c4ccccc34)C(=O)N([C@H](C)CO)C[C@H]2C)c1` was tested, and the cytotoxicity call was “inactive”. `C[C@@H]1CCCCO[C@@H](CN(C)C(=O)Cc2ccccc2)[C@@H](C)CN([C@@H](C)CO)C(=O)c2cc(NC(=O)Nc3ccc(C(F)(F)F)cc3)ccc2O1` was tested, and the cytotoxicity call was “inactive”. With `NC(=O)c1cn([C@@H]2O[C@H](CO)[C@@H](O)[C@H]2O)c2ncnc(N)c2c1=O` the cytotoxicity call was “active”. `C[C@H]1CN([C@@H](C)CO)C(=O)c2cccc(NC(=O)Nc3ccc(C(F)(F)F)cc3)c2O[C@@H]1CN(C)Cc1ccc(-c2ccccc2)cc1` was tested, and the cytotoxicity call was “inactive”. In the case of `COc1ccc(C#Cc2ccc3c(c2)[C@]2(C(=O)N3)[C@H](c3ccccc3OCCO)N3[C@H](c4ccccc4)[C@H](c4ccccc4)OC(=O)[C@H]3[C@@H]2C(=O)O)cc1`, the cytotoxicity call is reported as “inactive”. With `C[C@H](CO)N1C[C@H](C)[C@@H](CN(C)C(=O)Nc2cccc3ccccc23)Oc2ccc(NC(=O)Nc3ccccc3)cc2CC1=O` the cytotoxicity call was “active”. `C[C@H](CO)N1C[C@H](C)[C@H](CN(C)C(=O)Nc2ccc(F)cc2)OCCCC[C@H](C)Oc2ccc(NC(=O)C3CCCCCC3)cc2C1=O` was tested, and the cytotoxicity call was “inactive”. For `CCS(=O)(=O)Nc1ccc2c(c1)C(=O)N(C)[C@@H]1CC[C@H](CC(=O)NCCCN3CCOCC3)O[C@H]1CO2`, the cytotoxicity call was “inactive”. With `Cc1ccc(S(=O)(=O)N(C)C[C@@H]2Oc3c(NC(=O)Nc4ccc(C(F)(F)F)cc4)cccc3C(=O)N([C@@H](C)CO)C[C@H]2C)cc1` the cytotoxicity call was “inactive”. With `O=C(CCCCC(=O)N/N=C/c1cc(I)cc(I)c1O)NO` the cytotoxicity call was “inactive”. In the case of `CCCCCCO[C@@H](C)c1cccc(-c2csc(NC(=O)c3cc(Cl)c(/C=C(\C)C(=O)O)c(Cl)c3)n2)c1OC`, the cytotoxicity call is reported as “active”. `C[C@@H]1CN([C@@H](C)CO)C(=O)c2cc(N(C)C)ccc2O[C@@H](C)CCCCO[C@@H]1CN(C)C(=O)CCCN(C)C` was tested, and the cytotoxicity call was “inactive”. In the case of `C[C@H](CO)N1C[C@H](C)[C@H](CN(C)CC2CCCCC2)Oc2ccc(NC(=O)Nc3ccc(F)cc3)cc2C1=O`, the cytotoxicity call is reported as “inactive”. With `CO[C@H]1O[C@H](CO)[C@@H](OC(=O)Nc2ccccc2-c2ccccc2)[C@H](OC(=O)Nc2ccccc2)[C@@H]1OC(=O)Nc1ccccc1` the cytotoxicity call was “inactive”. In the case of `Cc1noc(C)c1S(=O)(=O)Nc1ccc2c(c1)C(=O)N([C@@H](C)CO)C[C@H](C)[C@@H](CN(C)Cc1ccc(Cl)c(Cl)c1)OCCCC[C@H](C)O2`, the cytotoxicity call is reported as “inactive”. For `C[C@@H]1CN([C@@H](C)CO)S(=O)(=O)c2ccc(-c3cccnc3)cc2O[C@@H]1CN(C)C(=O)NC1CCCC1`, the cytotoxicity call was “inactive”.
